“And” between values parts separate entries of the source, which are not always exact repeats. Equal entries are not always repeated. The whole screen tested about 5,500 compounds, of which about 2,000 (36%) were called active. Not shown: some 18% with an inconclusive outcome. Rule as the data show it: active = normalized growth mostly below about 0.91 (no sharp cut-off); inconclusive = no clear call, values can overlap the other calls; inactive = mostly above about 0.92. The list shows a part of the results.
Assay: chemical genetic growth profiling, strain panel (AID 1159580);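 also: tested at 20 µM; growth read once vehicle control cultures reached saturation at 30 °C; 1 = growth at the plate median or of vehicle wells; lower values mean less growth of the strain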
Settings: S. cerevisiae deletion strains, growth OD

Measured: normalized growth

COc1ccc(-c2cc(C(F)F)nn2-c2ccc(S(N)(=O)=O)cc2)cc1F
inactive: locus YAL013W, strain DEP1, active compounds read low 1 | locus YAL021C, strain ccr4, active compounds read low 0.991 | locus YAL026C, strain drs2, active compounds read low 1.02 | locus YAL030W, strain snc1, active compounds read low 1.01 | locus YBL061C, strain skt5, active compounds read low 1 | locus YBR009C, strain hhf1, active compounds read low 1 | locus YBR021W, strain FUR4, active compounds read low 1.02 | locus YBR023C, strain chs3, active compounds read low 0.992 | locus YBR171W, strain sec66, active compounds read low 1.01 | locus YBR229C, strain ROT2, active compounds read low 1.01 | locus YBR231C, strain swc5, active compounds read low 1.01 | locus YBR279W, strain paf1, active compounds read low 1 | locus YCL011C, strain gbp2, active compounds read low 1.01 | locus YCL016C, strain dcc1, active compounds read low 0.992 | locus YCL029C, strain bik1, active compounds read low 1.01 | locus YCL069W, strain vba3, active compounds read low 1 | locus YCR088W, strain abp1, active compounds read low 1 | locus YDL005C, strain med2, active compounds read low 1 | locus YDL035C, strain GPR1, active compounds read low 1.02 | locus YDL040C, strain nat1, active compounds read low 1.01 | locus YDL074C, strain BRE1, active compounds read low 0.997 | locus YDL101C, strain DUN1, active compounds read low 1 | locus YDL134C, strain PPH21, active compounds read low 0.994 | locus YDL185W, strain tfp1, active compounds read low 1.01 | locus YDL192W, strain arf1, active compounds read low 1.01 | locus YDR001C, strain nth1, active compounds read low 1.02 | locus YDR069C, strain doa4, active compounds read low 1.01 | locus YDR101C, strain arx1, active compounds read low 1.01 | locus YDR137W, strain rgp1, active compounds read low 1.04 | locus YDR150W, strain NUM1, active compounds read low 0.999 | locus YDR159W, strain sac3, active compounds read low 1.01 | locus YDR162C, strain NBP2, active compounds read low 0.988 | locus YDR195W, strain ref2 0.988 | locus YDR297W, strain sur2, active compounds read low 1.01 | locus YDR318W, strain mcm21, active compounds read low 1.02 | locus YDR334W, strain swr1, active compounds read low 1.02 | locus YDR335W, strain msn5, active compounds read low 1 | locus YDR388W, active compounds read low 1.02 | locus YDR392W, strain spt3, active compounds read low 0.922 | locus YDR502C, strain sam2, active compounds read low 0.996 | locus YEL003W, strain gim4, active compounds read low 1 | locus YEL037C, strain rad23, active compounds read low 1.01 | locus YEL061C, strain CIN8 (second series), active compounds read low 1.01 | locus YEL061C, strain CIN8, active compounds read low 1 | locus YER015W, strain faa2, active compounds read low 0.987 | locus YER016W, strain bim1, active compounds read low 1 | locus YER110C, active compounds read low 1.03 | locus YER111C, strain swi4, active compounds read low 0.999 | locus YER155C, strain BEM2 (second series), active compounds read low 0.887 | locus YER155C, strain BEM2, active compounds read low 0.998 | locus YER167W, strain BCK2, active compounds read low 1.01 | locus YFR010W, strain ubp6, active compounds read low 1.02 | locus YGL078C, strain dbp3, active compounds read low 0.996 | locus YGL086W, strain mad1, active compounds read low 1.03 | locus YGL167C, strain pmr1, active compounds read low 0.999 | locus YGL173C, strain kem1, active compounds read low 0.998 | locus YGL227W, strain vid30, active compounds read low 1.01 | locus YGL240W, strain doc1, active compounds read low 0.961 | locus YGL248W, strain PDE1, active compounds read low 0.997 | locus YGL253W, strain hxk2, active compounds read low 1.01 | locus YGR078C, strain PAC10, active compounds read low 0.994 | locus YGR135W, strain pre9, active compounds read low 0.982 | locus YGR229C, strain SMI1, active compounds read low 0.989 | locus YGR252W, strain gcn5, active compounds read low 1.08 | locus YHR013C, strain ard1, active compounds read low 1.06 | locus YHR027C, strain rpn1, active compounds read low 1.01 | locus YHR030C, strain SLT2, active compounds read low 1.01 and 1.05 | locus YHR079C, strain IRE1 (second series), active compounds read low 1.02 | locus YHR079C, strain IRE1, active compounds read low 1.06 | locus YHR094C, strain hxt1, active compounds read low 1.01 | locus YHR129C, strain ARP1, active compounds read low 1 | locus YHR142W, strain chs7, active compounds read low 0.999 | locus YHR200W, strain rpn10, active compounds read low 1.02 | locus YIL066C, strain RNR3, active compounds read low 1.01 | locus YIL073C, strain SPO22, active compounds read low 1.07 | locus YIL125W, strain kgd1, active compounds read low 1.01 | locus YIR030C, strain dcg1, active compounds read low 1.01 | locus YJL092W, strain hpr5, active compounds read low 1 | locus YJL095W, strain BCK1 (second series), active compounds read low 0.997 | locus YJL095W, strain BCK1, active compounds read low 0.996 and 1.02 | locus YJL115W, strain asf1, active compounds read low 1.01 | locus YJL129C, strain trk1, active compounds read low 0.967 | locus YJL134W, strain LCB3, active compounds read low 1 | locus YJL154C, strain vps35, active compounds read low 0.999 | locus YJL164C, strain tpk1, active compounds read low 0.992 | locus YJL166W, strain qcr8, active compounds read low 0.984 | locus YJL168C, strain set2, active compounds read low 1.02 | locus YJL187C, strain SWE1 (second series), active compounds read low 0.995 | locus YJL187C, strain SWE1, active compounds read low 1 | locus YJR043C, strain POL32, active compounds read low 1.03 | locus YJR066W, strain TOR1, active compounds read low 1.01
